In PubChem BioAssay AID588342 (National Center for Advancing Translational Sciences (NCATS), 2011):
In all, about 360,000 compounds went through this assay and about 25,000 (6.9%) were called active. Roughly 9% stayed inconclusive and do not appear here. This is one part of a sample in which actives are shown more often than they occur. Unmarked numbers belong to inactive results. Calls come from the whole dose curve; as a rule, active = well fitted inhibition curve with a large enough effect; inconclusive = small, poorly fitted or top-dose-only effect; inactive = flat fitted curve, though single readings scatter.

Each molecule was assayed against Luciferin 4-monooxygenase (Photinus pyralis) (UniProt P08659) (assay: qHTS profiling assay for firefly luciferase inhibitor/activator using purifed enzyme and Km concentrations of substrates (counterscreen for miR-21 project)). Conditions: purified FLuc, luminescence inhibition; series mostly up to 57.5 µM; activity change, negative = inhibition: at the top concentration.
Chain of Luciferin 4-monooxygenase (Photinus pyralis) (P08659 whole entry, looked up): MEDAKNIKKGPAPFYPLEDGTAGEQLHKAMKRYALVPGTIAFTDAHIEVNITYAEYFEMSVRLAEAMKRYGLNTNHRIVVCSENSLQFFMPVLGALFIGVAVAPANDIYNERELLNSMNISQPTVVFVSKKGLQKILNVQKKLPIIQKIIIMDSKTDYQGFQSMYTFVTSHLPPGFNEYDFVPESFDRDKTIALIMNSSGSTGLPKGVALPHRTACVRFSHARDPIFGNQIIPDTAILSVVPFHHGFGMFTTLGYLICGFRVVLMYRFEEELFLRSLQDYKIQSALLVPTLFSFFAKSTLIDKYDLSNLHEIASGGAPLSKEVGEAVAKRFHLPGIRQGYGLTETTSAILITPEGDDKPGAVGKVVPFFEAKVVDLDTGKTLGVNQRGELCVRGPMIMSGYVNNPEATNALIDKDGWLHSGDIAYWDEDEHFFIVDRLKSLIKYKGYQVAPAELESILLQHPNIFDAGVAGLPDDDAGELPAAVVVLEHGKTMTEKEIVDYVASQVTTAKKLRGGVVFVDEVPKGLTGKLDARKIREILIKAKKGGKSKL
How it was run: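 Biochemical qHTS of compounds, final roughly 60 µM downward over six points, against 10 nM purified firefly luciferase using Km concentrations of substrates (10 uM D-luciferin, 10 uM ATP) in Tris acetate pH 7.5 buffer; luminescence output.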
Note: nearly all actives have a fitted effect of over 55% in size.
Potency is the fitted concentration of half-maximal effect.
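Throughout, for activity change, negative = inhibition: plate controls were vehicle for no effect and reference inhibitor for full effect.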

| Structure (SMILES) | activity change, negative = inhibition [%] | Potency |
| --- | --- | --- |
| Cc1sc2ncnc(SCC(=O)Nc3ccc(CN4CCCC4)cc3)c2c1C | 4.55 | – |
| COc1ccc(CNC(=O)c2ccc(Br)s2)cc1OC | -0.0596 | – |
| CCOC(=O)Cn1c(=O)n(-c2ccccc2OC)c2nc(-c3cccc(F)c3)nc(C(N)=O)c21 | -8.14 | – |
| CCOC(=O)/C(=N\Nc1cc(Cl)ccc1Cl)N1CCN(C)CC1 | -1.6 | – |
| O=C(CN(Cc1ccccc1)C(=O)c1ccc2c(c1)OCCO2)NCc1ccc2c(c1)OCO2 | -1.85 | – |
| CCCN(CCC)CCCNC(=O)Cn1ncc2c3ccccc3n(Cc3ccccc3)c2c1=O | 1.1 | – |
| Cc1ccc(Cl)cc1N(C)C(=O)Cn1nc(Cc2cccnc2)c2ccccc2c1=O | -1.43 | – |
| CCc1ccc(CN(C)C(C)C(=O)Nc2ccc(S(=O)(=O)N3CCCC3)cc2)cc1 (centres undefined) | 2.76 | – |
| Cc1cccc(NC(=O)CSc2nnc(-c3ccco3)o2)c1 | 6.83 | – |
| Cc1ccc(C2CCN(C(=O)c3cnn(-c4ccccc4Cl)c3C3CCN(C(=O)OC(C)(C)C)CC3)C2)cc1 (centres undefined) | 0.553 | – |
| CC(C)c1ccc(OCC(O)CN2CCN(c3ccccn3)CC2)cc1 (centres undefined) | 2.2 | – |
| O=C(Cc1ccccc1)Nc1sc2c(c1C(=O)Nc1ccc(Br)cc1)CCC2 | -3.93 | – |
| COc1ccc(C(=O)CCc2ccccc2O)c(OC)c1 | – | 12 µM (active) |
| O=C(COc1ccccc1F)Nc1ccc(C(=O)OCc2cc(=O)n3nc(C4CC4)sc3n2)cc1 | -1.77 | – |
| Cn1c(SCC(=O)N/N=C/c2ccc(O)c(O)c2)nc2ccccc21 | -14.5 | – |
| COc1ccc(CNC(=O)Cn2nnc(-c3ccc(S(C)(=O)=O)cc3)n2)cc1 | -0.976 | – |
| CCOc1ccc(CCNC(=O)COC(=O)c2ccc(F)c(S(=O)(=O)N3CCOCC3)c2)cc1OCC | 0.0182 | – |
| COc1cc(OC)c(NC(=O)c2c3c(nn2C)-c2ccccc2SC3)cc1Cl | -3.89 | – |
| Cc1ccc(C)c(N2CCN(C(=O)C3CCC(CNS(=O)(=O)c4cccs4)CC3)CC2)c1 (centres undefined) | 1.58 | – |
| C/C(=N\Nc1ncc(Cl)cc1Cl)c1ccc(S(=O)(=O)NCc2ccco2)cc1 | – | 16.9 µM (active) |
| CCN(CC(=O)Nc1ccccc1C(F)(F)F)C(=O)C1CCN(C(=O)Nc2ccccc2)CC1 | 2.43 | – |
| CCc1ccc(CNC(=O)CCc2nc(-c3cccs3)no2)cc1 | 1.93 | – |
| CC(=O)Nc1cccc(-c2csc(Nc3cccc(C)n3)n2)c1 | – | 2.39 µM (active) |
| O=C(CSc1nc2ccccc2c(=O)n1CCCO)NC1CC1 | 0.433 | – |
| Cc1ccsc1-c1cc(C(=O)O)c2c(ccc3ccccc32)n1 | – | 5.36 µM (active) |

| Structure (SMILES) | activity change, negative = inhibition [%] | Potency |
| --- | --- | --- |
| O=C(CSc1ccc(-c2ccco2)nn1)NCc1ccc2c(c1)OCO2 | -18 | – |
| COc1ccccc1NC(=O)CSc1oc(-c2ccco2)nc1S(=O)(=O)c1ccc(Br)cc1 | -4.64 | – |
| CC1(c2ccc(Cl)cc2)NC(=O)N(CC(=O)c2ccc3c(c2)OCO3)C1=O (centres undefined) | -20.5 | – |
| CCOCCCNC(=O)c1c(NC(=O)c2nc(SC)ncc2Cl)sc2c1CCCC2 | -1.87 | – |
| Nc1ncc(-c2cc3ccccc3oc2=O)s1 | – | 6.01 µM (active) |
| CCOc1ccc(Nc2oc(/C=C/c3ccc(F)cc3)nc2C#N)cc1 | -5.12 | – |
| COc1ccc(N2CCN(C(=O)CCc3nc(-c4ccc(C)cc4)no3)CC2)cc1 | -20 | – |
| CCOc1cccc2c1OC1(CCCCC1)N1N=C(c3cccnc3)CC21 (centres undefined) | – | 19 µM (active) |
| Cc1ccc(OCCSc2nc(C)c(Cc3ccccc3)c(=O)[nH]2)cc1 | -5.18 | – |
| CCCn1nc(NC(=O)C(C)C)c2cc3cc(OC)ccc3nc21 | -7.62 | – |
| COc1cccc(CNC(=O)C(NS(=O)(=O)c2ccc3nc(C)sc3c2)C(C)C)c1 (centres undefined) | -1.94 | – |
| CCc1ccc(NC(=O)CCS(=O)(=O)c2cc3c(cc2Cl)NC(=O)CO3)cc1 | 0.0113 | – |
| Cc1oc2c(c1C(=O)Nc1ccc(F)c(F)c1)C1=NCCN1C=N2 | 0.154 | – |
| COc1ccc(/C=C(/NC(=O)c2ccco2)C(=O)Nc2ccc(C(C)=O)cc2)cc1 | -4.55 | – |
| O=C(O)c1ccc(N/N=C/c2ccc3ncccc3c2)cc1 | – | 0.675 µM (active) |
| Cc1ccc(-n2c(SCC(=O)NCc3ccc4c(c3)OCO4)nnc2-c2cccnc2)c(C)c1 | 5.43 | – |
| Cc1ccc(-n2c(C)cc(C(=O)CSc3nnc4ccccn34)c2C)cc1 | – | 2.13 µM (active) |
| O=S(=O)(NC1CC1)c1ccc(F)c(F)c1 | -2.04 | – |
| CCOC(=O)c1c(C)[nH]c(C)c1S(=O)(=O)N1CCCC(C(=O)NCc2ccccc2Cl)C1 (centres undefined) | -8.43 | – |
| COc1ccc(CCNC(=O)c2c(C)nn(-c3ccccc3)c2Cl)cc1 | 0.672 | – |
| Cc1cc(C)c2sc(NC(=O)c3ccc(S(=O)(=O)N4CCCC4)cc3)nc2c1 | -1.89 | – |
| Cc1cc(Br)ccc1NC(=O)Cn1cnc2sc(C)c(S(=O)(=O)N3CCN(C)CC3)c2c1=O | 0.211 | – |
| N#CCC(=O)N/N=C/c1cn(Cc2ccc3ccccc3c2)c2ccccc12 | 1.21 | – |
| COC(=O)c1cc(Oc2ccc(S(=O)(=O)N3CCOCC3)cc2[N+](=O)[O-])cc(C(=O)OC)c1 | – | inactive |
